From PubChem BioAssay (EPA / NIEHS)
Results filed as inconclusive are left out. The source made the active and inactive calls. The calls were made as follows, unless noted: active = hit-call score of the fitted dose curve at least 0.9, where 1 is the maximum; inactive = score below 0.9.

Legend:
[1] = ATG_TAL_CIS: Attagene CIS-FACTORIAL HepG2 Assay for human TAL Basal Promoter (AID 2282966); conditions: HepG2 Attagene cis-factorial TAL promoter reporter; actives raise or lower the signal;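 also: background control endpoint measuring basal TAL promoter reporter mRNA not a specific factor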
Method in brief: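 In this cell-based multiplex, HepG2 liver cells bearing cis-promoter reporter constructs are dosed for 24 hours. Total RNA is reverse-transcribed and amplified, labelled fragments are sized by capillary electrophoresis, and signal changes are fitted bidirectionally versus DMSO.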

[2] = ATG_TGFb_CIS: Attagene CIS-FACTORIAL HepG2 Assay for human Transforming Growth Factor (TGF) (AID 2282967); conditions: HepG2 Attagene CIS TGFb reporter, mRNA transcription; actives raise or lower the signal
Method in brief: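 Endogenous TGFB1-linked transcription factor activity read as reporter mRNA via RT-PCR and capillary electrophoresis, 24 h after dosing transiently transfected HepG2 cells. Gain or loss of signal fitted relative to DMSO.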

[3] = ATG_VDRE_CIS: Attagene CIS-FACTORIAL HepG2 Assay for human Vitamin D Receptor Element (VDRE) (AID 2282968); conditions: HepG2 VDRE cis-reporter transcription, actives raise or lower the signal
Method in brief: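 In transiently transfected HepG2 liver cells, gain or loss of reporter mRNA after 24 h exposure is scored relative to DMSO, using fluorescence detection by capillary electrophoresis of RT-PCR products.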

[4] = biological target: X-box-binding protein 1 (Homo sapiens) (UniProt P17861); assay: ATG_Xbp1_CIS: Attagene CIS-FACTORIAL HepG2 Assay for human X-box Binding Protein 1 (XBP1) (AID 2282972); conditions: HepG2 XBP1 cis-element reporter, Attagene multiplex; actives raise or lower the signal
X-box-binding protein 1 (Homo sapiens), sequence (P17861 whole entry, looked up): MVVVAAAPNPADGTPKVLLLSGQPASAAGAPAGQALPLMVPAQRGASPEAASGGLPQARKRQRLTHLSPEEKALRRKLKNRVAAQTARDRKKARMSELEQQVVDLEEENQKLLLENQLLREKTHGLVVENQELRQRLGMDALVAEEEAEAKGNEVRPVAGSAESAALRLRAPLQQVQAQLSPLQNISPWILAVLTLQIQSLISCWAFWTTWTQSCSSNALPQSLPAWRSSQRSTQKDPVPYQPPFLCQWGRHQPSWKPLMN
Method in brief: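 HepG2, transient MRTU transfection (cis-promoter driven), 24 h compound exposure. Total RNA → oligo(dT) RT → PCR → 6-FAM labeling → HpaI cut → CE. Bidirectional fit vs DMSO.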

[5] = ATG_GAL4_TRANS: Attagene TRANS-FACTORIAL HepG2 Assay for GAL4 (Internal Marker) (AID 2282976; active = hit-call score of the fitted dose curve at least 0.9, where 1 is the maximum); conditions: HepG2 Attagene TRANS GAL4 internal marker reporter
Method in brief: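 RT-PCR/capillary electrophoresis readout of reporter mRNA. HepG2, transient MRTU transfection (GAL4-UAS reporters), 24 h compound exposure. Background-control endpoint, positive direction vs DMSO baseline.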

[6] = biological target: Oxysterols receptor LXR-beta (Homo sapiens) (UniProt P55055); assay: ATG_LXRb_TRANS: Attagene TRANS-FACTORIAL HepG2 Assay for human Liver X Receptor beta (LXRb) (AID 2282981; active = hit-call score of the fitted dose curve at least 0.9, where 1 is the maximum); conditions: HepG2 Attagene TRANS GAL4-LXRb reporter, mRNA
Oxysterols receptor LXR-beta (Homo sapiens), sequence (P55055 whole entry, looked up, the tested form may be a part): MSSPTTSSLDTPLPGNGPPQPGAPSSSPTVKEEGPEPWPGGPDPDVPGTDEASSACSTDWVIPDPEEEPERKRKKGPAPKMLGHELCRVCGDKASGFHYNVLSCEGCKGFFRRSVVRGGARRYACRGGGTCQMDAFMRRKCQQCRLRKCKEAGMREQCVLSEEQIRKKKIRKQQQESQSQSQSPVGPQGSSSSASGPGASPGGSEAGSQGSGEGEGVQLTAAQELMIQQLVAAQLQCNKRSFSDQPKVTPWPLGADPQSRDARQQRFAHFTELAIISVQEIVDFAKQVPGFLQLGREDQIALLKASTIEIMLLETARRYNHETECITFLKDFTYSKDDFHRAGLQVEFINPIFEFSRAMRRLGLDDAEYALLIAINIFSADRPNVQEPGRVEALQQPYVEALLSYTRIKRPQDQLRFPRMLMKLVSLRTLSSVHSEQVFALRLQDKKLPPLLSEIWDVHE
Method in brief: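 Cells: HepG2, transiently transfected with GAL4-UAS reporter units plus LXRb-Gal4 fusion. Treatment: 24 h. Detection: reporter mRNA by RT-PCR, 6-FAM labelling, HpaI digestion, capillary electrophoresis.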

[7] = biological target: Hepatocyte nuclear factor 4-alpha (Homo sapiens) (UniProt P41235); assay: ATG_HNF4a_TRANS: Attagene TRANS-FACTORIAL HepG2 Assay for human Hepatocyte Nuclear Factor 4 alpha (HNF4a) (AID 2282982; active = hit-call score of the fitted dose curve at least 0.9, where 1 is the maximum); conditions: HepG2 HNF4a transactivation reporter, mRNA readout
Method in brief: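 Transfected HepG2 reporter cells are dosed for 24 h; reporter RNA is reverse-transcribed, amplified, fluorescently labelled and HpaI-digested before CE sizing. Positive-direction fit against DMSO.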

[8] = ATG_M_06_TRANS: Attagene TRANS-FACTORIAL HepG2 Assay for M06 Transcription Factor (Internal Marker) (AID 2282983; active = hit-call score of the fitted dose curve at least 0.9, where 1 is the maximum); conditions: HepG2 Attagene TRANS M06 internal marker reporter
Method in brief: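 After a 24 h chemical treatment of transfected HepG2, RNA underwent DNase I treatment, reverse transcription and reporter-specific PCR; labelled, HpaI-digested products were sized by capillary electrophoresis. Signal increase relative to DMSO defined activity.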

[9] = biological target: Nuclear receptor subfamily 4 group A member 2 (Homo sapiens) (UniProt P43354); assay: ATG_NURR1_TRANS: Attagene TRANS-FACTORIAL HepG2 Assay for human Nuclear Receptor Related Protein 1 (NURR1) (AID 2282985; active = hit-call score of the fitted dose curve at least 0.9, where 1 is the maximum); conditions: HepG2 Attagene TRANS reporter, mRNA readout
Nuclear receptor subfamily 4 group A member 2 (Homo sapiens), sequence (P43354 whole entry, looked up): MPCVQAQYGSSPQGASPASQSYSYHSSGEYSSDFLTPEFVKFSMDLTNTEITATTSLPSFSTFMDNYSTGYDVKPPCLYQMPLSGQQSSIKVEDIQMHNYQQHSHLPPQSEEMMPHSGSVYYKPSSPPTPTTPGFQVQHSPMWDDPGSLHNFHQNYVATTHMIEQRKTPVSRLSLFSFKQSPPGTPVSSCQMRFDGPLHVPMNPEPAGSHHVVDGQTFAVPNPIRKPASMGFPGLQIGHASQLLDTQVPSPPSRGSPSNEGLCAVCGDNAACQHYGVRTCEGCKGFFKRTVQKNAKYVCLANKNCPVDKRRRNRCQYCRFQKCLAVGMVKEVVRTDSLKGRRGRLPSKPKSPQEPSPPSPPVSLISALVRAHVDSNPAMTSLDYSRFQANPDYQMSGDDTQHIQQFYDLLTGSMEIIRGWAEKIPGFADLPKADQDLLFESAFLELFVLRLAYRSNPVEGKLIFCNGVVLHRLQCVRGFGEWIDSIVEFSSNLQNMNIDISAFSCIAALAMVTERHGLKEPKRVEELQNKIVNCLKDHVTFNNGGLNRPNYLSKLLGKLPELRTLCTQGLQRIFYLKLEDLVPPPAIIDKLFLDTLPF
Method in brief: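 Cells: HepG2, transiently transfected. Exposure: 24 h. Detection: fluorescence of labelled RT-PCR products separated by capillary electrophoresis; upward fit versus DMSO.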

[10] = biological target: Transcriptional activator Myb (Homo sapiens) (UniProt P10242); assay: ATG_Myb_CIS: Attagene CIS-FACTORIAL HepG2 Assay for human Myeloblastosis (Myb) Proto-Oncogene Transcription Factor (AID 2282986); conditions: HepG2 Attagene CIS-FACTORIAL Myb reporter transcription; actives raise or lower the signal
Transcriptional activator Myb (Homo sapiens), sequence (P10242 whole entry, looked up): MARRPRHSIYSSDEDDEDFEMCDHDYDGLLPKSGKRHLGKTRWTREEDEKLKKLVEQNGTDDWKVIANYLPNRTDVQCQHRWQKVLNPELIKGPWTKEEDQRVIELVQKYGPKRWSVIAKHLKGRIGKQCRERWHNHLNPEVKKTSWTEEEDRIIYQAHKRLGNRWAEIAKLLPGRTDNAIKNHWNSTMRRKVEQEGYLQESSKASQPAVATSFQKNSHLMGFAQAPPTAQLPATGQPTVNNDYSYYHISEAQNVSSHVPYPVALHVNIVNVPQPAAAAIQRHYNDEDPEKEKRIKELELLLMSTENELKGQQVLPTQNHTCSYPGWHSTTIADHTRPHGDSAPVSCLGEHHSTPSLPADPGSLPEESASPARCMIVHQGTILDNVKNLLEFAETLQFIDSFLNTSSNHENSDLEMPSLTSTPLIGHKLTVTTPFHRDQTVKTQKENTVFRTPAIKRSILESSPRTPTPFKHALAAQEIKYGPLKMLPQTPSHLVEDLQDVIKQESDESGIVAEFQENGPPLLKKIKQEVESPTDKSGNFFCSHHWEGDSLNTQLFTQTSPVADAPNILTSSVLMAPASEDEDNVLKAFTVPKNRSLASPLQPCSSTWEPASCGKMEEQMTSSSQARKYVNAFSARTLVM
Method in brief: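 Steps: transfect HepG2 with cis-regulated reporter units; dose with chemical for 24 h; isolate RNA, reverse-transcribe, PCR-amplify and FAM-label reporter sequences; digest with HpaI; resolve by capillary electrophoresis. Activity fitted in both directions relative to DMSO.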

[11] = biological target: Nuclear respiratory factor 1 (Homo sapiens) (UniProt Q16656); assay: ATG_NRF1_CIS: Attagene CIS-FACTORIAL HepG2 Assay for human Nuclear Respiratory Factor 1 (NRF1) Orphan Gene (AID 2282987); conditions: HepG2 NRF1 cis-element reporter, Attagene multiplex; actives raise or lower the signal
Nuclear respiratory factor 1 (Homo sapiens), sequence (Q16656 whole entry, looked up, the tested form may be a part): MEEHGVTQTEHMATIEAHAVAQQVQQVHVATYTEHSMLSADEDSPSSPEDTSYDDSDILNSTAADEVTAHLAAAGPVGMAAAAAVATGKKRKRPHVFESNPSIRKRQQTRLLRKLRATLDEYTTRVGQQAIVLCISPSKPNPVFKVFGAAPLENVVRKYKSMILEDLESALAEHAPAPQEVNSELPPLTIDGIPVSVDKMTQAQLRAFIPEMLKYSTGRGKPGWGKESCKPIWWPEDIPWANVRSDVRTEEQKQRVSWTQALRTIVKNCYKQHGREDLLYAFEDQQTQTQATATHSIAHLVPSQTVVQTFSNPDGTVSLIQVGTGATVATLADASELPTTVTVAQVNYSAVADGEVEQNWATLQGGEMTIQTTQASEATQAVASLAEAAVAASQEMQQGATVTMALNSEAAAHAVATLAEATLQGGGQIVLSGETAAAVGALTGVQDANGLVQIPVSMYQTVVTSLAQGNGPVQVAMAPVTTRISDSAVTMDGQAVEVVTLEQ
Method in brief: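 Fluorescence intensity of labelled reporter cDNA fragments, resolved by capillary electrophoresis, served as readout for NRF1 cis-element activity. Transiently transfected HepG2 cells were dosed for 24 hours; activity in either direction was fitted against DMSO negative control.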

[12] = biological target: Nuclear receptor subfamily 1 group I member 3 (Homo sapiens) (UniProt Q14994); assay: ATG_CAR_TRANS: Attagene TRANS-FACTORIAL HepG2 Assay for human Constitutive Androstane Receptor (CAR) (AID 2282969; active = hit-call score of the fitted dose curve at least 0.9, where 1 is the maximum;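 also: activators raise reporter mRNA above DMSO so AC50 marks induction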); conditions: HepG2 Attagene TRANS-FACTORIAL CAR reporter
Nuclear receptor subfamily 1 group I member 3 (Homo sapiens), sequence (Q14994 whole entry, looked up, the tested form may be a part): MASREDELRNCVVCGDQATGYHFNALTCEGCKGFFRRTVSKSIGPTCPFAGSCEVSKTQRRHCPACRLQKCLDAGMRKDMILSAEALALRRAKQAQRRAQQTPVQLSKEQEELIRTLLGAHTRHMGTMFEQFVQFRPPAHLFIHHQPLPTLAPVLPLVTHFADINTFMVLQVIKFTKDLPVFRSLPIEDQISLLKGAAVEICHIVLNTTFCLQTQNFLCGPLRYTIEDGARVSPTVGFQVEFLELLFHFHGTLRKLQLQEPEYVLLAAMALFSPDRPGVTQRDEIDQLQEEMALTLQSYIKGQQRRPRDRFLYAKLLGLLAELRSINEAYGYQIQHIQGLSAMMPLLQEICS
Method in brief: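 Readout is reporter mRNA induction, quantified by fluorescent primer extension and capillary electrophoresis after RT-PCR. Cells were HepG2 transiently carrying chimeric NR-Gal4 constructs with GAL4-UAS reporters, treated for 24 h; activity scored upward from DMSO.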

[13] = biological target: Steroid hormone receptor ERR1 (Homo sapiens) (UniProt P11474); assay: ATG_ERRa_TRANS: Attagene TRANS-FACTORIAL HepG2 Assay for human Estrogen-Related Receptor alpha (ERRa) (AID 2282971; active = hit-call score of the fitted dose curve at least 0.9, where 1 is the maximum); conditions: HepG2 Attagene TRANS reporter, ERRa transactivation
Method in brief: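 Transfected HepG2, 24 h dosing, ERRa-Gal4 chimera driving GAL4-UAS reporter. Readout: reporter mRNA via RT-PCR plus capillary electrophoresis (fluorescence). Positive direction vs DMSO control.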

[14] = biological target: Glucocorticoid receptor (Homo sapiens) (UniProt P04150); assay: ATG_GR_TRANS: Attagene TRANS-FACTORIAL HepG2 Assay for human Glucocorticoid Receptor (GR) (AID 2282978; active = hit-call score of the fitted dose curve at least 0.9, where 1 is the maximum;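 also: activators score as hits since higher reporter transcript over DMSO is fitted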); conditions: HepG2 Attagene TRANS GR reporter, mRNA transcription
Glucocorticoid receptor (Homo sapiens), sequence (P04150 whole entry, looked up, the tested form may be a part): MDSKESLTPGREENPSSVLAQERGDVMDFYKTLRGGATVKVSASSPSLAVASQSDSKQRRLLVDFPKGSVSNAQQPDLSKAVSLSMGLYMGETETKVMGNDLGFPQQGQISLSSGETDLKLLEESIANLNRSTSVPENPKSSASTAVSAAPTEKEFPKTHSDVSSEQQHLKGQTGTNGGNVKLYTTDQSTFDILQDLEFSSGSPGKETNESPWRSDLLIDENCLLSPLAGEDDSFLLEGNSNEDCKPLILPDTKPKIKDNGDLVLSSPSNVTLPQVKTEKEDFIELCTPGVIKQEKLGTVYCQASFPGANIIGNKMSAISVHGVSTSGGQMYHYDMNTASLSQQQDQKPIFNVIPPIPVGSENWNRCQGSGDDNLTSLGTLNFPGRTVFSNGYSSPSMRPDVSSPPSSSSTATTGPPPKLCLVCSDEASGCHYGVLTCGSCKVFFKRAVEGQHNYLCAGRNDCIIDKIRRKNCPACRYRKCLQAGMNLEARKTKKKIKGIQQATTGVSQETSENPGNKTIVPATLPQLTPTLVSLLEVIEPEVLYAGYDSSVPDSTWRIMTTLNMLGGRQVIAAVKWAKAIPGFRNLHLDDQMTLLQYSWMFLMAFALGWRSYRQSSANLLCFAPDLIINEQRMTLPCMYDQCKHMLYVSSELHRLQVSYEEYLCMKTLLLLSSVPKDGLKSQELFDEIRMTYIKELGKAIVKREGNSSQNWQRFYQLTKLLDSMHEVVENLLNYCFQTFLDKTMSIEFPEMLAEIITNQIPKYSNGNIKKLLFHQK
Method in brief: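 In this trans-factorial format, exogenous NR-GAL4 chimeric proteins in transfected HepG2 cells regulate GAL4-UAS reporter transcription. After 24 h treatment, reporter mRNA induction relative to DMSO is read by RT-PCR and capillary electrophoresis.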

[15] = biological target: Bile acid receptor (Homo sapiens) (UniProt Q96RI1); assay: ATG_FXR_TRANS: Attagene TRANS-FACTORIAL HepG2 Assay for Farnesoid X Receptor (FXR) (AID 2282979; active = hit-call score of the fitted dose curve at least 0.9, where 1 is the maximum;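 also: hits raise reporter mRNA above DMSO so AC50 marks FXR activation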); conditions: HepG2 Attagene TRANS FXR-GAL4 reporter transcription
Bile acid receptor (Homo sapiens), sequence (Q96RI1 whole entry, looked up, the tested form may be a part): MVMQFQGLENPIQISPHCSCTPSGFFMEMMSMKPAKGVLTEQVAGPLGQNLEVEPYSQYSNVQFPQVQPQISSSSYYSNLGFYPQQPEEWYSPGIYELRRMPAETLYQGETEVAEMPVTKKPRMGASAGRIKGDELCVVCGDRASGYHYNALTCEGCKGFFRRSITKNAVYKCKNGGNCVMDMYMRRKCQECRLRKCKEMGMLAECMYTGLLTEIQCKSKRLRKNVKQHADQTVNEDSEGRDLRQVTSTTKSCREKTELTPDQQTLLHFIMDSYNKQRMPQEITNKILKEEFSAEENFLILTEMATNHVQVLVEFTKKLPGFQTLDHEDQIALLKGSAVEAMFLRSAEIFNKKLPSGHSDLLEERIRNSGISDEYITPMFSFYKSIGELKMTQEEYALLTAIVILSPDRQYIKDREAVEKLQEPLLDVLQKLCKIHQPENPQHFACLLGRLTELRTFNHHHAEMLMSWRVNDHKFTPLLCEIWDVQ
Method in brief: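 Read-out: fluorescent reporter transcripts quantified by capillary electrophoresis after RT-PCR of total RNA. Source cells were HepG2 transiently carrying chimeric NR-GAL4 plus GAL4-UAS reporter units, dosed 24 h. Activity fitted upward relative to DMSO baseline.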

[16] = biological target: Estrogen receptor (Homo sapiens) (UniProt P03372); assay: ATG_ERa_TRANS: Attagene TRANS-FACTORIAL HepG2 Assay for human Estrogen Receptor alpha (ERa) (AID 2282970; active = hit-call score of the fitted dose curve at least 0.9, where 1 is the maximum); conditions: HepG2 Attagene TRANS ERa GAL4 reporter, mRNA
Method in brief: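 After 24 h of compound treatment, RNA from HepG2 cells bearing transfected GAL4-UAS reporter constructs is converted to cDNA, amplified and fluorescently labelled. Capillary electrophoresis resolves the ERa-linked reporter; DMSO serves as negative control.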

[17] = biological target: Estrogen-related receptor gamma (Homo sapiens) (UniProt P62508); assay: ATG_ERRg_TRANS: Attagene TRANS-FACTORIAL HepG2 Assay for human Estrogen-Related Receptor gamma (ERRg) (AID 2282977; active = hit-call score of the fitted dose curve at least 0.9, where 1 is the maximum;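 also: hits increase reporter signal over DMSO so potencies reflect activators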); conditions: HepG2 Attagene TRANS reporter, ERRg transactivation
Estrogen-related receptor gamma (Homo sapiens), sequence (P62508 whole entry, looked up, the tested form may be a part): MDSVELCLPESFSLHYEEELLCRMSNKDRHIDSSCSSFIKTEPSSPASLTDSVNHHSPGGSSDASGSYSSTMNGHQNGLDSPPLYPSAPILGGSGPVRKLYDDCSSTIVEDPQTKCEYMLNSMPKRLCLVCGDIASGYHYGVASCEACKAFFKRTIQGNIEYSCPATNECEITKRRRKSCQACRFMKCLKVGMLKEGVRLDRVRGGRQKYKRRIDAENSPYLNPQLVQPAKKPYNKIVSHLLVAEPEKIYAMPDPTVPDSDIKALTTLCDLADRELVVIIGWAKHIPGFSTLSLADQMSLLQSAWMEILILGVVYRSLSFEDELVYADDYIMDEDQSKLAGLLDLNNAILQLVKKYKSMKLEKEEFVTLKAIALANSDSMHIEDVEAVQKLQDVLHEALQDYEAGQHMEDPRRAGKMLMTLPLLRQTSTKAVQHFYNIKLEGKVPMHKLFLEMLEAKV
Method in brief: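 Transient HepG2 transfectants, 24 h compound exposure, GAL4-UAS reporter mRNA by RT-PCR/6-FAM labelling/capillary electrophoresis; positive direction vs DMSO.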

[18] = biological target: Oxysterols receptor LXR-alpha (Homo sapiens) (UniProt Q13133); assay: ATG_LXRa_TRANS: Attagene TRANS-FACTORIAL HepG2 Assay for human Liver X Receptor alpha (LXRa) (AID 2282980; active = hit-call score of the fitted dose curve at least 0.9, where 1 is the maximum); conditions: HepG2 Attagene TRANS reporter, LXRa transactivation
Oxysterols receptor LXR-alpha (Homo sapiens), sequence (Q13133 whole entry, looked up, the tested form may be a part): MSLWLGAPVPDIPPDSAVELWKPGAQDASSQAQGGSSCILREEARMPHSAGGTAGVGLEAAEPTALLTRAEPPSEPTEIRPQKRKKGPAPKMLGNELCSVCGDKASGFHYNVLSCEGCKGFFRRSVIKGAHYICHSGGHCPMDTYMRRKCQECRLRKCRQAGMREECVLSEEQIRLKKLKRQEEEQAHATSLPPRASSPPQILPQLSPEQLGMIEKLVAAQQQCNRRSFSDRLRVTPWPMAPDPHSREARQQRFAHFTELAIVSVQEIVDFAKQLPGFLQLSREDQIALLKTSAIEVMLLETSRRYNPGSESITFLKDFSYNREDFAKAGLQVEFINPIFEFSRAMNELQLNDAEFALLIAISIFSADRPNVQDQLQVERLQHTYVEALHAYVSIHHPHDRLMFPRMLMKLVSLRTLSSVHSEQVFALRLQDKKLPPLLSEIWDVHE
Method in brief: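 Read-out: reporter transcript levels by RT-PCR plus capillary electrophoresis, fluorescence intensity. Transiently transfected HepG2, exogenous NR-GAL4 chimera, GAL4-UAS reporters; 24 h compound exposure. Activity = increase over DMSO negative control.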

[19] = ATG_M_19_TRANS: Attagene TRANS-FACTORIAL HepG2 Assay for M19 Transcription Factor (Internal Marker) (AID 2282974; active = hit-call score of the fitted dose curve at least 0.9, where 1 is the maximum); conditions: HepG2 Attagene TRANS-FACTORIAL M19 internal marker reporter
Method in brief: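 Cells: human HepG2, transiently transfected with multiplexed reporter transcription units. Exposure: 24 h. Detection: RT-PCR of reporter mRNA with capillary electrophoresis. Analysis: gain-of-signal vs DMSO.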

Measured: AC50

CC(C)c1cccc(C(C)C)c1NC(=O)NS(=O)(=O)c1cc(C(C)(C)O)co1
active: [3] 29.7 µM
inactive: [1] | [2] | [4] | [5] | [6] | [7] | [8] | [9] | [10] | [11]

CCCCC(CC)COC(=O)CCCCCCCC(=O)OCC(CC)CCCC (stereo unspecified)
not listed: [3] | [5] | [7] | [16] | [17] | [18] | [19]
inactive: all other assays above

COC(=O)CCCC(=O)OC
not listed: [5] | [6] | [12] | [13] | [16] | [17] | [18] | [19]
inactive: all other assays above

Cc1ccc(-c2cc(C(F)(F)F)nn2-c2ccc(S(N)(=O)=O)cc2)cc1
inactive: [1] | [2] | [16] | [4] | [17] | [14] | [8] | [9] | [10] | [11]

CC(=O)OCC(COC(C)=O)OC(C)=O
not listed: [5] | [9] | [12] | [13] | [15] | [16] | [18] | [19]
inactive: all other assays above

Nc1nc(=S)c2[nH]cnc2[nH]1
not listed: [3] | [5] | [13] | [14] | [15] | [17] | [19]
inactive: all other assays above

NC=O
not listed: [5] | [12] | [13] | [14] | [15] | [16] | [19]
inactive: all other assays above

Nc1nc(Cl)nc2c1ncn2[C@H]1C[C@H](O)[C@@H](CO)O1
inactive: [1] | [2] | [3] | [4] | [14] | [15] | [6] | [8] | [10] | [11]

CN(C)CCCN1c2ccccc2Sc2ccc(Cl)cc21
active: [3] 11.1 µM
inactive: [1] | [2] | [4] | [14] | [15] | [6] | [8] | [9] | [10] | [11]

O=C1c2c(O)cccc2Cc2cccc(O)c21
inactive: [1] | [2] | [4] | [5] | [14] | [8] | [9] | [10] | [11]

C#CC(O)C(CC)CCCC (stereo unspecified)
inactive: [1] | [2] | [12] | [4] | [19] | [14] | [18] | [9] | [10] | [11]

COC(=O)[C@H]1[C@H]2C[C@@H]3c4[nH]c5cc(OC)ccc5c4CCN3C[C@H]2C[C@@H](OC(=O)c2cc(OC)c(OC)c(OC)c2)[C@@H]1OC
inactive: [1] | [2] | [4] | [14] | [8] | [10] | [11]
